# Measurements as given in PubChem BioAssay AID2685 (National Center for Advancing Translational Sciences (NCATS), 2010).
# Among all 320,000 compounds or so, about 2,100 (0.66%) were called active. Another 53% or so got no clear call; they are omitted. Calls come from the whole dose curve; as a rule, active = well fitted inhibition curve with a large enough effect in the signal ratio, with a control signal flat (not every such curve was filed as active); inconclusive = small, poorly fitted or top-dose-only effect, or effect the other way, or a change in a side signal; inactive = flat fitted curve, though single readings scatter; the % refers to the signal ratio. The entries come from a sample that favours actives as a whole.
# Experiment: qHTS Assay for Lipid Storage Modulators in Drosophila S3 Cells;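 for cell number change: cells counted by Cell Tracker Red CMTPX staining in the red channel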; for lipid storage change, negative = inhibition: % is set by controls: 0 for no effect and ±100 for the full control effect
# Settings: BODIPY lipid droplet fluorescence, 18-24 h, cells fed with added oleic acid; cell number change: measured here: cell count max response; series mostly up to 46.1 µM; lipid storage change, negative = inhibition: at the top concentration
# How it was run: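 Drosophila S3 cells loaded with oleic acid (400 uM, as added) and compounds at several concentrations; lipid droplets imaged by 488-nm laser-scanning cytometry, 500–530 nm intensity and object ratio to cell channel. Percent activity normalized to 20 uM Triacsin C.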
# Potency is the fitted concentration of half-maximal effect.
Structure (SMILES),outcome,cell number change,Potency,"lipid storage change, negative = inhibition"
Cc1ccccc1OCC1CNC(=O)O1 (configuration not stated),–,6.67%,–,1.82% (inactive)
COc1ccccc1C(=O)Nc1ccc(Br)cc1C,–,6.15%,–,7.89% (inactive)
Cc1ccc(NS(=O)(=O)c2cc(C(=O)O)ccc2Cl)c(C)c1,–,-3.54%,–,6.34% (inactive)
CCn1nc(NC(=O)C(C)(C)C)c2cc3cccc(C)c3nc21,–,12.4%,2.91 µM (active),–
OCCN1CCN(CCSc2ccccc2)CC1,–,0.698%,–,1.19% (inactive)
NS(=O)(=O)c1ccc(NC(=O)Nc2ccc(Cl)cc2)cc1,–,-17.6%,–,-5.77% (inactive)
O=C1CCCc2c1cc(C(=O)NCc1ccco1)c(=O)n2-c1ccccc1,–,1.19%,–,12.5% (inactive)
COc1cccc(/C=C2\Sc3ccc(C(=O)NCc4cccnc4)cc3N(C)C2=O)c1,–,-1.61%,–,0.131% (inactive)
O=C(CCN1C(=O)S/C(=C\c2ccccc2)C1=O)NC1CCS(=O)(=O)C1 (configuration not stated),inactive,-15.9%,–,–
Nc1cccc2c1C(=O)N(C(=O)/C=C/c1cccc(F)c1)C2=O,–,-23.5%,–,-19.8% (inactive)
CCCS(=O)(=O)c1nc(S(=O)(=O)c2ccc(C)cc2)c(N2CC(C)OC(C)C2)s1 (configuration not stated),–,-24.5%,18.4 µM (active),–
COc1ccc(N2CCN(C(=O)CN3C(=O)NC4(CCCCCC4)C3=O)CC2)cc1,–,-6.83%,5.8 µM (active),–
CN1CCN(c2nc(C(N)=O)cc(-c3ccccc3)n2)CC1,–,-10.6%,–,5.39% (inactive)
Cc1cccc(CSc2nnc([C@@H]3CCCN3C(=O)OC(C)(C)C)o2)c1,–,6.08%,–,0.387% (inactive)
Cc1ccc(C)c(NC(=O)CSc2nc(C)cc(C)c2C#N)c1,–,-1.26%,–,11.2% (inactive)
CCn1c(=O)c(=O)[nH]c2c(=O)oc3ccc(S(=O)(=O)Nc4ccc(OC)cc4)cc3c21,–,1.26%,4.61 µM (active),–
Cc1cc(C)cc(C(=O)Nc2cc3c4c(c2)CC(=O)N4CCC3)c1,–,-11.8%,–,-15.8% [at 0.0737 µM] (inactive)
CCN1CCCC1CNC(=O)c1cn(C)c2ccc(S(=O)(=O)N3CCCCCC3)cc2c1=O (configuration not stated),–,3.92%,–,-0.86% (inactive)
CCCNc1ccc(S(=O)(=O)N(CC)CC)cn1,–,5.83%,–,-12.3% (inactive)
CC(=O)N1N=C(c2c(-c3ccccc3)c3cc(C)ccc3[nH]c2=O)CC1c1ccco1 (configuration not stated),inactive,–,–,–
COc1ccc(/C=C/C(=O)NC(C)CCc2ccccc2)cc1OC (configuration not stated),–,0.149%,–,-7.83% (inactive)
CCCn1c(-c2cc(OC)c(OC)c(OC)c2)nc2c1c(=O)[nH]c(=O)n2Cc1ccccc1,–,–,0.651 µM (active),–
O=C(c1cccc(Br)c1)N1CCCc2ccccc21,–,-21.4%,0.82 µM (active),–

Structure (SMILES),outcome,cell number change,Potency,"lipid storage change, negative = inhibition"
CN(C)CCN(C(=O)c1ccc(C(=O)c2ccccc2)cc1)c1nc2cc3c(cc2s1)OCO3,–,29%,–,18.9% (inactive)
COc1ccc(CCNC(=O)CNC(=O)c2ccccc2Br)cc1OC,–,19.2%,–,-67.8% (inactive)
Cn1c(=O)c2c(nc(NCCCO)n2CCc2ccccc2)n(C)c1=O,–,-21.6%,–,-17.7% (inactive)
Cc1nc2cc(NC(=O)C3COc4ccccc4O3)ccc2s1 (configuration not stated),–,3.18%,–,0.94% (inactive)
CC(C)(C)C1CCC2(CC1)SCC(=O)N2c1ccccc1 (configuration not stated),–,-2.85%,–,9.11% (inactive)
CC(=O)CCC(=O)NC1CCCc2c1cnn2-c1ccc(C(C)(C)C)cc1 (configuration not stated),–,-14.2%,10.3 µM (active),–
CC(=O)Nc1cccc(C(=O)/C=C/c2ccc[nH]2)c1,–,9.89%,–,-0.805% (inactive)
CC1=C(C(=O)OCC2CCCO2)C(c2cccc(O)c2)NC(=O)N1 (configuration not stated),–,-24.8%,–,7.62% (inactive)
CCCCC1CCC(c2nc(-c3cccnc3)no2)CC1 (configuration not stated),inactive,-3.76%,–,–
CCOC(=O)C(C)(C)N(Cc1ccccc1C)S(=O)(=O)c1ccc(Cl)c([N+](=O)[O-])c1,–,-1.56%,–,-15.8% (inactive)
Cc1ccccc1-n1c(SCC(=O)O)nc2sc3c(c2c1=O)CCCC3,inactive,–,–,–
CCCCOC(=O)Nc1nnc(COc2ccccc2)s1,–,-19.4%,–,8.5% (inactive)
Cc1cc(C)c(NC(=O)c2cc(C(=O)O)ccc2C(=O)O)c([N+](=O)[O-])c1,–,2.4%,–,2.67% (inactive)
COc1cccc(C(=O)Nc2nnc(-c3ccccc3)s2)c1,–,0.556%,–,-1.19% (inactive)
Cc1nnc(NC(=O)c2sc3nc(-c4cccs4)cc(C(F)(F)F)c3c2N)s1,–,18.6%,9.2 µM (active),–
CCn1c(CSCc2ccc(C)cc2)nnc1SCC(=O)NCc1ccccc1,–,-15.2%,20.6 µM (active),–
N#Cc1cn(Cc2ccccc2)c(=O)[nH]c1=O,–,17.6%,–,-14.4% (inactive)
O=C(NC1CCCCC1)c1cccnc1C(=O)O,–,-11.4%,–,-6.71% (inactive)
CSc1ccc(Cl)c(C(=O)N2CCOc3ccccc32)c1,–,-26.8%,–,3.65% (inactive)
Cc1cc(=O)oc2cc(OC(C)C(=O)NCCCn3ccnc3)ccc12 (configuration not stated),inactive,5.93%,–,–
CCNC(=S)N1CCc2cc(OC)c(OC)cc2C1COc1ccc(OC)cc1 (configuration not stated),–,-7.02%,–,6.83% (inactive)
Cc1ccc(CCNC(=O)CCNS(=O)(=O)c2ccc3c(c2)oc(=O)n3C)cc1,–,0.906%,–,9.42% (inactive)
